According to PubChem BioAssay (NCI):
This is part of a sample that, as a whole, favours compounds with a hit. Of some 79,000 tested, about 15% had one in any assay. Active and inactive are the calls of the source. Cut-off read from the data, not from the text of the source: active = growth inhibition above about 70%; inactive = the rest.

Assay: NCI Yeast Anticancer Drug Screen. Data for the rad50 strain (AID 155);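 note: 0% = growth of vehicle-only cultures of the same strain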
Conditions: S. cerevisiae rad50 strain growth inhibition; at 50.0 µM; active compounds read high
Method in brief: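 Genetically altered yeast (DNA repair pathway); compound treatment; growth inhibition vs vehicle ctrl.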

Compound | growth inhibition
O=[N+]([O-])c1cccc(S(=O)(=O)N/N=C/c2cc(I)cc([N+](=O)[O-])c2O)c1 | 25.1% (inactive)
COc1cc(N=Nc2cccc(S(N)(=O)=O)c2)c2ccccc2c1N | 95.3% (active)
O=S(=O)(c1ccc(O)cc1)c1ccc(Cl)cc1 | 44.3% (inactive)
C[N+](C)=c1ccc2nc3c(cc(NCCCNc4cc5oc6cc(=[N+](C)C)ccc-6nc5c5ccccc45)c4ccccc43)oc-2c1 | 75.8% (active)
CC(C)(C)C(=O)/C=C/c1ccc2ccccc2n1 | 44.4% (inactive)
CSc1ccc(/C=N/NC(N)=S)cc1 | 91% (active)
CN(C)c1ccc(/C=C(\C#N)c2c(F)cccc2F)cc1 | 6.05% (inactive)
O=C(/C=C\c1ccccc1)N1c2ccccc2CC1c1c[nH]c2ccccc12 (stereo not given) | 6.35% (inactive)
COc1cccc(C2c3cc4c(cc3OC(Nc3ccccc3)C2C)OCO4)c1O (stereo not given) | 77.5% (active)
CC(/C=C/c1cccs1)=N\C(=S)NC(N)=S | 3.7% (inactive)
C=C1C(=O)O[C@H]2[C@H](OC(C)=O)[C@@H](C)CCC/C(C)=C/CC[C@@]3(C)O[C@@H]3C[C@@H]12 | 91.9% (active)
CC(=O)O/C=C\COC(C)=O | 79.8% (active)
Cn1cc(NC(=O)c2cc(NC(=O)CCCCCCCCC(=O)Nc3cc(C(=O)Nc4cc(C(=O)NCCC(N)N)n(C)c4)n(C)c3)cn2C)cc1C(=O)NCCC(=N)N | 89.8% (active)
CCCCCCCNCCCCCC | 67.7% (inactive)
Cc1ccc(S(=O)(=O)N(c2ccccc2-c2ccccc2)C(C)C(=O)O)cc1 (stereo not given) | 92.3% (active)
CCCN1C(=O)c2ccccc2C1=O | 20.4% (inactive)
CCC(CC)COC(=O)c1ccc(O)c(O)c1 | 98.8% (active)
COc1ccc(C2SCC(=O)N2c2nncs2)cc1 (stereo not given) | 50.1% (inactive)
O=NN(CCCl)C(=O)Oc1cc(Cl)c(Cl)cc1Cl | 87.8% (active)
O=C(c1ccccc1)c1ccccc1S(=O)(=O)Nc1ccccc1 | 62.9% (inactive)

Compound | growth inhibition
O=S(O)CCCCCSSc1ccccc1 | 22.9% (inactive)
Cc1ccc(C)c(N2C(=O)C(=O)C(c3nc4ccccc4o3)/C(=N\NC(=O)c3ccccc3O)C2=O)c1 (stereo not given) | 62.3% (inactive)
Nc1ccc2ccccc2c1Cc1c(O)ccc2ccccc12 | 99.2% (active)
CN(C)CCC(=O)C(=Cc1cc(Cl)cc(Cl)c1)C(=O)CCN(C)C | 96.3% (active)
COC(=O)c1c(C(N)=O)c(C)n(NC(=O)c2ccccc2)c1C | 5.75% (inactive)
O=C(O)/C(=C/c1c(O)ccc2ccccc12)c1csc(-c2nc(/C(=C\c3c(O)ccc4ccccc34)C(=O)O)cs2)n1 | 89.6% (active)
O=C(O)c1c2c(cc3c1CC1(Cc4cc5c(cc4C1=O)CCC5)C3)CCC2 (stereo not given) | 89.4% (active)
CCc1cccc(C(C)(C)C)c1NC(=S)N/C=C(\c1ccccc1)S(=O)Cc1ccccc1 (stereo not given) | 68.4% (inactive)
O=[N+]([O-])c1ccc(N/N=C/COCCO)c([N+](=O)[O-])c1 | 37.4% (inactive)
O=C(O)CSc1nc(-c2ccccc2)c(-c2ccccc2)n1-c1ccccn1 | 76.2% (active)
C[C@]12CCC(=O)C=C1CC[C@@H]1[C@@H]2[C@@H](O)C[C@@]2(C)[C@H]1CC[C@]2(O)C(=O)COC(=O)C1CCCC1 | 76.8% (active)
C[C-](O)O.O/C(=C\[C-](O)c1ccccc1)c1ccccc1.O/C(=C\[C-](O)c1ccccc1)c1ccccc1.[Nd+3] (stereo not given) | 90.1% (active)
[Cl][Pt+2]([Cl])([Cl])[Cl].[NH-]CC1(C[NH-])CCCC1 | 90.2% (active)
CSc1ccc2c(c1)S[S@@](=O)N2 | 35.9% (inactive)
O=S=C(c1ccccc1)N(Cc1ccccc1)Cc1ccccc1 | 96% (active)
NNc1c(Cl)c(F)c(Cl)c(F)c1Cl | 21.6% (inactive)
Cc1ccc(C)c(N2C(=O)C(=O)C(c3nc4ccccc4o3)C(=O)C2=O)c1 | 99% (active)
NC(=S)N/N=C/c1ccc(Cl)s1 | 87.2% (active)
O=c1[nH]ccc(CNC23CC4CC(CC(C4)C2)C3)c1O | 49.9% (inactive)
CN(C)CCSc1cc(-c2ccccc2)c2ccccc2n1 | 59.5% (inactive)
